{"source": "PubChem BioAssay (NCI)", "note": "The panel holds about 83,000 compounds, 20% with a hit somewhere; the sample as a whole holds those more often.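 Values shown are percent growth following 48 h exposure of cells in 96-well plates to a single concentration of compound; below 10 was considered active.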 Calls of active or inactive are those of the source."}
{"tested_on": "CAKI-1 renal", "experiment": "NCI-60 one-dose screen, 48 h (100 = growth as untreated, 0 = no growth, -100 = all killed)", "settings": "10 µM unless noted"}
{"smiles": "COc1ccc2[nH]cc(-c3csc4nc(-c5ccccc5)cn34)c2c1", "growth": "26.3% (inactive)"}
{"smiles": "COc1cc(Cn2cc3c(c2)-c2onc(CN4CCCC4)c2CC3)cc(OC)c1OC", "growth": "91.7% (inactive)"}
{"smiles": "COC(=O)/C=C/c1c(C2(C)NC(=O)c3ccccc3N2)c(=O)oc2ccc(Cl)cc12", "note": "(stereo not drawn)", "growth": "78.2% (inactive)"}
{"smiles": "Cc1ccc2c(c1)Oc1nc(N)c(C#N)c(N)c1C2Sc1ccc(F)cc1", "note": "(stereo not drawn)", "growth": "-99.8% (active)"}
{"smiles": "COc1ccc(Cn2cc3c(c2-c2cc(OC)c(OC)c(OC)c2)CCc2c(CN4CCCC4)noc2-3)cc1", "growth": "35.9% (inactive)"}
{"smiles": "COc1ccc(Cn2cc3c(c2-c2cc(OC)c(OC)c(OC)c2)CCc2c(CN4CCOCC4)noc2-3)cc1", "growth": "44.6% (inactive)"}
{"smiles": "CCNC(=O)N1CCc2cc(OC)c(OCCc3ccc(OC)cc3)cc2C1c1ccc([N+](=O)[O-])cc1C", "note": "(stereo not drawn)", "growth": "27.2% (inactive)"}
{"smiles": "COc1ccc([C@@H]2[C@@H](O)C(=O)N2c2cc(OC)c(OC)c(OC)c2)cc1F", "growth": "30.3% (inactive)"}
{"smiles": "Cc1ccc(-c2nnc(SCc3ccc(O)c4ncccc34)n2-c2ccccc2)cc1", "growth": "9.59% (active)"}
{"smiles": "COc1cc2oc(-c3cccc(C(=O)N[C@@H](CC(C)C)C(=O)OC(C)(C)C)c3)cc(=O)c2c(OC)c1OC", "growth": "53.6% (inactive)"}
{"smiles": "Cc1ccc(S(=O)(=O)N(CC[C@@H]2C[C@H]2c2cc3ccccc3o2)S(=O)(=O)c2ccc(C)cc2)cc1", "growth": "86% (inactive)"}
{"smiles": "Brc1ccccc1/C=N/Nc1nc(N/N=C/c2ccccc2Br)nc(N2CCOCC2)n1", "growth": "109% (inactive)"}
{"smiles": "CC1=NC2=NC(=O)/C(=C3/N=C(C)C=C(c4ccccc4)N3N)NN2C(c2ccccc2)=C1", "growth": "83.2% (inactive)"}
{"smiles": "CN(C)CCN(C)c1ccc2ncc(C#Cc3cncc(C(=O)Nc4ccc(CN5CCN(C)CC5)c(C(F)(F)F)c4)c3)n2n1", "growth": "58.1% (inactive)"}
{"smiles": "NC(N)=Nc1ccc(Oc2cccc(Nc3ccc(Br)c(C(F)(F)F)c3)c2)cn1", "growth": "-5.28% (active)"}
{"smiles": "COc1cc(Cn2cc3c(c2)-c2onc(CN4CCOCC4)c2CC3)cc(OC)c1OC", "growth": "94.7% (inactive)"}
{"smiles": "Cc1cc(-c2ccc(Cl)cc2)n(Cc2nnc(SCC(=O)Nc3ccc(S(N)(=O)=O)cc3)n2-c2ccc([N+](=O)[O-])cc2)n1", "growth": "71.2% (inactive)"}
{"smiles": "COc1ccc(C(=O)CSc2nc3c(c(Nc4ccc(S(N)(=O)=O)cc4)n2)CCCC3)cc1", "growth": "70.9% (inactive)"}
{"smiles": "CCn1c(SCC(=O)Nc2cccc(C(=O)/C=C/c3cc(OC)c(OC)c(OC)c3)c2)nc2ccccc2c1=O", "growth": "45.4% (inactive)"}
{"smiles": "Nc1ncc(-c2ccc(NS(=O)(=O)c3ccc(Cl)c(Cl)c3)cc2)[nH]1", "growth": "71.6% (inactive)"}
{"smiles": "Cc1nn(-c2ccccc2)c2ncnc(N/N=C/c3ccccc3O)c12", "growth": "3.12% (active)"}
{"smiles": "COc1cc(-c2nnc(SCc3ccc(O)c4ncccc34)n2-c2ccccc2)cc(OC)c1OC", "growth": "1.72% (active)"}
{"smiles": "Oc1ccc(CSc2nnc(-c3ccc(Cl)cc3)n2-c2ccccc2)c2cccnc12", "growth": "48.7% (inactive)"}
{"smiles": "CCc1ccc(SC2c3ccc(N(CC)CC)cc3Oc3nc(N)c(C#N)c(N)c32)cc1", "note": "(stereo not drawn)", "growth": "-46.7% (active)"}
{"smiles": "CS(=O)(=O)Nc1cc(-c2ccc3ncc(C#N)c(NCc4ccccc4O)c3c2)cnc1Cl", "growth": "-1.29% (active)"}
{"smiles": "NS(=O)(=O)c1ccc(Nc2cc(-c3ccccc3)nc(SCC(=O)c3ccccc3)n2)cc1", "growth": "90% (inactive)"}
{"smiles": "c1ccc(C(c2nc3ncncc3[nH]2)N2CSc3nc4ccccc4n3C2)cc1", "note": "(stereo not drawn)", "growth": "89.5% (inactive)"}
{"smiles": "COCCNc1ccc2ncc(C#Cc3cncc(C(=O)Nc4ccc(CN5CCN(C)CC5)c(C(F)(F)F)c4)c3)n2n1", "growth": "-40.3% (active)"}
{"smiles": "O=c1c2ccccc2nc(COc2ccccc2)n1NS(=O)(=O)c1ccc(Cl)cc1", "growth": "73.1% (inactive)"}
{"smiles": "NC(N)=Nc1ccc(Oc2cccc(Nc3ccc(Cl)c(C(F)(F)F)c3)c2)cn1", "growth": "-6.78% (active)"}
{"smiles": "O=C1CC(=O)N2CSCN(C(c3ccccc3)c3nc4ncncc4[nH]3)C2=N1", "note": "(stereo not drawn)", "growth": "93.2% (inactive)"}
{"smiles": "COc1cc(/C=N/NC(=O)c2cn(C3CC3)c3c(OC)c(N4CC5CCCNC5C4)c(F)cc3c2=O)ccc1O", "note": "(stereo not drawn)", "growth": "82.9% (inactive)"}
{"smiles": "C[C@H](CCC(=O)NCc1ccc(C(=O)Nc2ccccc2N)cc1)[C@H]1CC[C@H]2[C@@H]3[C@@H](O)C[C@@H]4C[C@H](O)CC[C@]4(C)[C@H]3CC[C@]12C", "growth": "58.4% (inactive)"}
{"smiles": "N#Cc1cn(Cc2ccc(Cl)cc2Cl)c(C(=O)c2ccc(Br)cc2)c1N", "growth": "92.3% (inactive)"}
{"smiles": "CCNC(=O)N1CCc2cc(OC)c(OCCc3ccc(OC)nc3)cc2C1c1ccc(OC)cc1C", "note": "(stereo not drawn)", "growth": "33.7% (inactive)"}
{"smiles": "C=CCn1c(-c2nc3ccc(C(=C(C#N)C#N)c4ccccc4)cc3[nH]2)cc2cc(Br)ccc21", "growth": "48.8% (inactive)"}
{"smiles": "Cc1ccc(S(=O)(=O)NCCNc2nc(Nc3ccc(N4CCN(C)CC4)cc3)nc3ccsc23)cc1", "growth": "74.6% (inactive)"}
{"smiles": "COc1cc2nc(Cl)nc(Nc3cccc(C4=Nc5c(N)nc(N)nc5NC(c5ccc(Cl)cc5)C4)c3)c2cc1OC", "note": "(stereo not drawn)", "growth": "86.8% (inactive)"}
